# Compounds without any hit were thinned out: in the full panel of roughly 83,000, 20% have a hit.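 The test compound was applied at a single concentration to cells in 96-well plates for 48 hours, and percent growth was recorded.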 Values without a mark were called inactive. Active and inactive are the calls of the source. Rule for the calls: active = growth percent below 10; inactive = the rest.
# How the values were obtained:
# Experiment in all cases: NCI-60 one-dose screen, 48 h (100 = growth as untreated, 0 = no growth, -100 = all killed)
# Details in all cases: 10 µM unless noted
# T-47D breast = test system: T-47D breast
# BT-549 breast = test system: BT-549 breast
# MDA-MB-435 melanoma = test system: MDA-MB-435 melanoma
# SW-620 colon = test system: SW-620 colon
# MCF7 breast = test system: MCF7 breast
# HCT-116 colon = test system: HCT-116 colon
# HCC-2998 colon = test system: HCC-2998 colon
# KM12 colon = test system: KM12 colon
SMILES,growth (T-47D breast),growth (BT-549 breast),growth (MDA-MB-435 melanoma),growth (SW-620 colon),growth (MCF7 breast),growth (HCT-116 colon),growth (HCC-2998 colon),growth (KM12 colon)
Nc1nc(Nc2ccccc2SSc2ccccc2Nc2nc(N)nc(-c3ccc(I)cc3)n2)nc(-c2ccc(I)cc2)n1,67.1%,70.8%,86.7%,94.3%,76%,50.1%,105%,37.2%
O=Cc1ncc(-c2ccc(C(F)(F)F)cc2)c(NC2CCCCCC2)n1,-19% [100 µM] (active),-93.4% [100 µM] (active),-88.1% [100 µM] (active),-44.4% [100 µM] (active),-86.3% [100 µM] (active),-94.3% [100 µM] (active),-74.4% [100 µM] (active),-87.6% [100 µM] (active)
O=C1CSC(c2ccccc2O)N1c1nnc(Cn2ccnc2)o1 (configuration not stated),60.6%,64.5%,13.4%,61.5%,47.9%,50.8%,67.1%,45.1%
CCCCCN(CCCCC)CCCNc1c2c(nc3ccc(Cl)cc13)CCCC2,38.1%,36.2%,66.4%,33.5%,35.5%,5.37% (active),16.3%,55.5%
OCc1n(Cc2ccc3ccccc3c2)cc[n+]1Cc1ccc2ccccc2c1,31.3%,31.2%,5.53% (active),67.7%,61.8%,35.6%,39.8%,39.3%
O=C1/C(=C/c2cccc(Cl)c2)CCc2ccccc21,101%,102%,96.6%,56.4%,50.5%,93%,102%,87.9%
CSc1nc2nc3c(c(-c4ccc(C)cc4)c2c(=O)[nH]1)CN(C)C/C3=C\c1ccc(C)cc1,103%,114%,91.8%,103%,87%,101%,96.5%,101%
O=C(CNC(=O)c1cccc2ccccc12)Nc1ccccc1Oc1ccc(O)cc1,36.5% [5 µM],58.5% [5 µM],-16.1% [5 µM] (active),28.9% [5 µM],27.1% [5 µM],15.9% [5 µM],55.6% [5 µM],30.1% [5 µM]
COc1ccc2nc(NC(=O)CN3CCn4c(nnc4C(F)(F)F)C3)sc2c1,95%,96%,90%,94.5%,69.6%,99.4%,103%,79.3%
CCN1CC2=C(Nc3nc(SC)[nH]c(=O)c3C2c2cc(OC)c(OC)c(OC)c2)/C(=C/c2cc(OC)c(OC)c(OC)c2)C1 (configuration not stated),97.5%,102%,93.5%,102%,86.2%,92.6%,102%,97.5%
COc1cc(-c2nnc(-c3nc(-c4cc(OC)c(OC)c(OC)c4)n4ccccc34)o2)ccc1N,54.5%,67.1%,82.5%,87%,71.2%,54.2%,89.1%,68.3%
CC1C(C)N(C(=O)CCl)c2ccccc2N1C(=O)CCl (configuration not stated),-42% (active),-86.4% (active),-20.9% (active),-81.7% (active),-49.4% (active),-93.2% (active),-93.9% (active),-91.7% (active)
O=C1c2cccc3c([N+](=O)[O-])ccc(c23)C(=O)N1CCCCl,-48.4% [100 µM] (active),-98.2% [100 µM] (active),-89.3% [100 µM] (active),-44.4% [100 µM] (active),-65.5% [100 µM] (active),-90.6% [100 µM] (active),-91.9% [100 µM] (active),-81.3% [100 µM] (active)
CC[C@@H](c1ccc(O)c(O)c1)[C@@H](CC)c1ccc(O)c(O)c1,-8.01% (active),98%,62.9%,5.74% (active),98.8%,9.12% (active),103%,102%
CCN1CCN(c2nc(NNC(=O)Cc3ccccc3)nc(N3CCN(C(c4ccccc4)c4ccccc4)CC3)n2)CC1,29.9%,88.1%,-33.7% (active),16.5%,33.9%,28.3%,38.5%,59%
COC(=O)C1(NC(=O)CNC(=O)OCc2ccccc2)CCCC1,113%,99.1%,106%,104%,93.9%,99.9%,108%,108%
COc1cc(/C=C/C(=O)CC(=O)/C=C/c2ccc(OC(=O)C3C4CC5CC(C4)CC3C5)c(OC)c2)ccc1OC(=O)C1C2CC3CC(C2)CC1C3 (configuration not stated),99.4%,108%,112%,113%,110%,93%,98.8%,107%
CCc1nn2c(-c3ccc(Cl)cc3C)c(-c3cc(OC)c(OC)c(OC)c3)nc2s1,58.8%,101%,81.3%,82.5%,50.7%,60.5%,86.3%,89%
C[C@H]1O[C@@H](O[C@H]2[C@@H](O)C[C@H](O[C@H]3[C@@H](O)C[C@H](O[C@H]4CC[C@]5(C)C6C[C@@H](O)[C@]7(C)[C@@H](C8=CC(=O)OC8)CC[C@]7(O)C6CC[C@@H]5C4)O[C@@H]3C)O[C@@H]2C)C[C@H](O)[C@@H]1O (some centres not stated),-49.1% (active),-89.6% (active),-100% (active),-97.9% (active),-26.5% (active),-88.7% (active),-79.1% (active),-100% (active)
Oc1c(N=Nc2nn[nH]n2)ccc2ccccc12,97.7%,83.2%,67.7%,101%,73.7%,76.5%,103%,80.1%
c1cc[n+](Cc2ccnc3ccccc23)cc1,106%,112%,100%,50.2%,41.1%,21.1%,105%,103%
CCn1cnc(C[C@H](NC(=O)[C@H](CCCCNC(=O)Nc2cc(C(F)(F)F)cc(C(F)(F)F)c2)NC(=O)Nc2cc(C(F)(F)F)cc(C(F)(F)F)c2)C(=O)OC)c1,-62.8% [100 µM] (active),-35.3% [100 µM] (active),-65.4% [100 µM] (active),-40.9% [100 µM] (active),-47% [100 µM] (active),-100% [100 µM] (active),-20.8% [100 µM] (active),-43% [100 µM] (active)
O=[N+]([O-])c1ccc(NS(=O)(=O)c2ccc(Cl)c(Cl)c2)cc1,60.2%,76.8%,88.9%,103%,79.7%,85.3%,68.9%,90.1%
Cc1ccc2nc3c(n2c1)C(=O)C(=O)c1ccccc1-3,-44.1% (active),-96.4% (active),-69.6% (active),-80.5% (active),-64.1% (active),-50.4% (active),-54% (active),-26.6% (active)
CC[C@@H](C)/C=C(C)/C=C/C(=O)c1c(O)c(-c2ccc(O)cc2)cn(OC2CC(=O)CCC(C)OC(=O)CC2O)c1=O (some centres not stated),25.8%,14.6%,12.4%,22.9%,21.7%,18.5%,8.22% (active),19.8%
Cc1cc(C)c(C(=O)c2cccs2)c(C)c1,102%,109%,122%,107%,99%,101%,106%,110%
CO[C@H]1/C=C/O[C@@]2(C)Oc3c(C)c(O)c4c(O)c(c(/C=N/N5C(C)CN(Cc6ccc(C#N)cc6)CC5C)c(O)c4c3C2=O)NC(=O)/C(C)=C\C=C\[C@H](C)[C@H](O)[C@@H](C)[C@@H](O)[C@@H](C)[C@H](OC(C)=O)[C@@H]1C (some centres not stated),18.1%,-0.569% (active),26.1%,31.5%,11.9%,18.5%,2.4% (active),15.8%
c1ccc2nc(Cn3c[n+](Cc4ccc5ccccc5n4)c4ccccc43)ccc2c1,10.6%,8.39% (active),9.62% (active),45.3%,22.9%,18.1%,32.9%,21.9%
CC1c2ccccc2-c2ccccc2N1C (configuration not stated),85.7%,103%,119%,108%,99.4%,96%,105%,104%

# — PubChem BioAssay (NCI)
